Test results taken from the supplement of paper PMC13380429.

Tested on: Vero E6 infected with SARS-CoV-2
Assay: inhibition of SARS-CoV-2 cytopathic effect; higher = more antiviral protection, active = above 15
Conditions: 48 h

Measured: inhibition of SARS-CoV-2 cytopathic effect

Oc1ccc(Nc2nc(-c3ccc(Cl)cc3)cs2)cc1
inactive: 1 nM 0.33% | 8.33 nM 0.67% | 100 nM 2.65% | 833.33 nM 1.03% | 10000 nM 3.81%

COc1cc(C(=O)NCCCCCC(=O)O)cc(OC)c1OC [capobenic-acid]
inactive: 1 nM -6.75% | 8.33 nM -2.2% | 100 nM -0.79% | 833.33 nM -1.85% | 10000 nM 2.8%

Cc1n[nH]c(C)c1Cc1sc2c(c1C(=O)N1C[C@H](O)CO1)c(=O)n(C)c(=O)n2CC(C)C
inactive: 1 nM 1.42% | 8.33 nM 3.88% | 100 nM 0.66% | 833.33 nM 1.3% | 10000 nM 1.69%

CC(=O)N(c1onc(C)c1C)S(=O)(=O)c1ccc(N)cc1 [sulfisoxazole-acetyl]
inactive: 1 nM -4.04% | 8.33 nM -3.48% | 100 nM -3.58% | 833.33 nM -0.91% | 10000 nM 0.37%

NCC(O)c1ccc(O)cc1 (stereo not given) [octopamine]
inactive: 1 nM -3.66% | 8.33 nM -1.96% | 100 nM -2.91% | 833.33 nM -4.12% | 10000 nM 0.96%

COc1cc(OCc2cccc(-c3ccccc3)c2C)cc(OC)c1CN1CCCC[C@H]1C(=O)O [PD1-PDL-inhibitor-1]
inactive: 1 nM -2.92% | 8.33 nM 1.37% | 100 nM 5.72% | 833.33 nM 0.14% | 10000 nM 0.4%

CC(=O)N(C)c1cccc(-c2ccnc3c(C(=O)c4cccs4)cnn23)c1 [indiplon]
inactive: 1 nM 2.87% | 8.33 nM 0.82% | 100 nM 4.78% | 833.33 nM 4.31% | 10000 nM 0.34%

CC[N+](CC)(CC)CC(=O)Nc1c(C)cccc1C
inactive: 1 nM -1.18% | 8.33 nM -2.04% | 100 nM 0.02% | 833.33 nM 0.8% | 10000 nM -0.17%

COC(=O)Nc1nc2cc(C(=O)c3ccc(F)cc3)ccc2[nH]1 [flubendazole]
inactive: 1 nM -1.07% | 8.33 nM 0.53% | 100 nM 0.32% | 833.33 nM 0.07% | 10000 nM -2.34%

Nc1cc(C(F)(F)F)c(-c2nc(N3CCOCC3)nc(N3CCOCC3)n2)cn1
inactive: 1 nM -0.85% | 8.33 nM 5.6% | 100 nM 1.97% | 833.33 nM 1.89% | 10000 nM -3.26%

CC(=O)O[C@H]1C[C@@H]2CC[C@@H]3[C@H](CC[C@@]4(C)[C@H]3C[C@H](N3CC[N+](C)(C)CC3)[C@@H]4OC(C)=O)[C@@]2(C)C[C@@H]1N1CC[N+](C)(C)CC1 [pipecuronium]
inactive: 1 nM -1.2% | 8.33 nM -0.41% | 100 nM -0.11% | 833.33 nM -1.81% | 10000 nM -1.58%

O=C(NOCC1CC1)c1ccc(F)c(F)c1Nc1ccc(I)cc1Cl
inactive: 1 nM -1.59% | 8.33 nM -0.84% | 100 nM -7.28% | 833.33 nM -6.38% | 10000 nM -13.8%

Cc1cccc(C)c1NC(=O)CN1CCCC1=O [nefiracetam]
inactive: 1 nM -0.7% | 8.33 nM 0.26% | 100 nM -2.77% | 833.33 nM 1.22% | 10000 nM -6.8%

CCC1(c2c[nH]cn2)Cc2ccccc2C1 [atipamezole]
inactive: 1 nM 0.76% | 8.33 nM 2.54% | 100 nM 0.58% | 833.33 nM 2.4% | 10000 nM 1.28%

O=C(CCCN1CCC(n2c(=O)[nH]c3ccccc32)CC1)c1ccc(F)cc1 [benperidol]
inactive: 1 nM 0.17% | 8.33 nM -0.44% | 100 nM -0.77% | 833.33 nM 2.15% | 10000 nM -4.28%

CC(C)c1ccccc1S(=O)(=O)c1cc(N)c2ncccc2c1[N+](=O)[O-]
inactive: 1 nM 1.33% | 8.33 nM 1.24% | 100 nM 0.12% | 833.33 nM 5.82% | 10000 nM 9.31%

c1ccc(-c2nn3c(c2-c2ccnc4cc(OCCN5CCOCC5)ccc24)CCC3)nc1
inactive: 1 nM -0.68% | 8.33 nM 0.41% | 100 nM 1.87% | 833.33 nM -0.96% | 10000 nM 0.94%

Cc1cc(Nc2nc(N[C@@H](C)c3ccc(F)cc3)c(C#N)cc2F)n[nH]1
inactive: 1 nM 0.59% | 8.33 nM 0.82% | 100 nM -1.14% | 833.33 nM -3.33% | 10000 nM -13%

Cn1c(NCCN(CCO)CCCc2ccc([N+](=O)[O-])cc2)cc(=O)n(C)c1=O [nifekalant]
inactive: 1 nM -1.86% | 8.33 nM 0% | 100 nM -1.76% | 833.33 nM -0.02% | 10000 nM -1.25%

CC(=O)/N=c1/[nH]c(C)c(-c2ccc(Cl)c(S(=O)(=O)NCCO)c2)s1
inactive: 1 nM 0.03% | 8.33 nM -0.02% | 100 nM 1.03% | 833.33 nM 1.81% | 10000 nM 2.47%

OCCn1cc(-c2ccc3c(c2)CC/C3=N\O)c(-c2ccncc2)n1
inactive: 1 nM 8.04% | 8.33 nM 9.39% | 100 nM 8.46% | 833.33 nM 10.2% | 10000 nM 8.08%

COCCOC(=O)C1=C(C)NC(C)=C(C(=O)OC/C=C/c2ccccc2)C1c1cccc([N+](=O)[O-])c1 (stereo not given) [cilnidipine]
inactive: 1 nM -1.01% | 8.33 nM -0.52% | 100 nM 0.89% | 833.33 nM 0.38% | 10000 nM 7.9%

COc1cc(N2CCOCC2)ccc1Nc1ncc(Cl)c(Nc2ccccc2NS(C)(=O)=O)n1
inactive: 1 nM 0.93% | 8.33 nM 2.59% | 100 nM 2.32% | 833.33 nM -2.21% | 10000 nM -13.2%

Cc1cc(NC(=O)C2=C(O)c3ccccc3S(=O)(=O)N2C)no1 [isoxicam]
inactive: 1 nM -3.86% | 8.33 nM -3.12% | 100 nM -4.12% | 833.33 nM -2.59% | 10000 nM -0.72%

COc1cc([C@@H]2c3cc4c(cc3[C@@H](O[C@@H]3O[C@@H]5CO[C@@H](C)O[C@H]5[C@H](O)[C@H]3O)[C@H]3COC(=O)[C@H]23)OCO4)cc(OC)c1OP(=O)(O)O [etoposide-phosphate]
inactive: 1 nM -3.4% | 8.33 nM -1.24% | 100 nM -0.75% | 833.33 nM -0.98% | 10000 nM 1.67%

N=C(N)Nc1ccc(C(=O)Oc2ccc3cc(C(=N)N)ccc3c2)cc1 [nafamostat]
inactive: 1 nM 1.66% | 8.33 nM 4.06% | 100 nM 4.33% | 833.33 nM 3.65% | 10000 nM 4.81%

CC(=O)Nc1cccc(-n2c(=O)n(C3CC3)c(=O)c3c(Nc4ccc(I)cc4F)n(C)c(=O)c(C)c32)c1 [trametinib]
inactive: 1 nM -1.42% | 8.33 nM -7.51% | 100 nM -14.6% | 833.33 nM -16.9% | 10000 nM -17.4%

C[C@@H](c1nc(-c2ccc(C#N)cc2)cs1)[C@](O)(Cn1cncn1)c1cc(F)ccc1F [isavuconazole]
inactive: 1 nM -2.38% | 8.33 nM -2.11% | 100 nM -0.9% | 833.33 nM 1.65% | 10000 nM 2.79%

CN(C)CCn1cc(S(=O)(=O)c2cccc(F)c2)c2cccnc21
inactive: 1 nM 5.3% | 8.33 nM 5.65% | 100 nM 1.09% | 833.33 nM -1.84% | 10000 nM -1.97%

CN[C@@H](C)CCC=C(C)C [isometheptene-mucate]
inactive: 1 nM -0.09% | 8.33 nM 2.18% | 100 nM 0.64% | 833.33 nM -1.17% | 10000 nM -0.16%

N=C(N)NCCC[C@H](N)C(=O)O [L-arginine]
inactive: 1 nM 2.26% | 8.33 nM 3.4% | 100 nM -3.93% | 833.33 nM 1.97% | 10000 nM 1.83%

c1ccc2c(c1)[I+]c1ccccc1-2 [diphenyleneiodonium]
inactive: 1 nM 0.63% | 8.33 nM 1.31% | 100 nM -0.64% | 833.33 nM -1.09% | 10000 nM 0.37%

CN1CC[C@@H]2CN3CCc4cccc(c43)[C@@H]2C1
inactive: 1 nM -3.24% | 8.33 nM -0.59% | 100 nM 1.77% | 833.33 nM -0.07% | 10000 nM 1.24%

Cc1cc(C)nc(SCC(=O)Nc2ncc(Cc3cccc4ccccc34)s2)n1
inactive: 1 nM 0.9% | 8.33 nM -1.68% | 100 nM 1.78% | 833.33 nM 0.63% | 10000 nM 2.48%

COc1ncc(-c2ccc3nccc(-c4ccnnc4)c3c2)cc1NS(=O)(=O)c1ccc(F)cc1F
inactive: 1 nM -1.37% | 8.33 nM -0.94% | 100 nM -8.41% | 833.33 nM -8.47% | 10000 nM 3.03%

COc1cc2ncnc(Nc3ccc(Cl)cc3F)c2cc1OC
inactive: 1 nM 1.92% | 8.33 nM -0.75% | 100 nM -1.55% | 833.33 nM -5% | 10000 nM -11.2%

CC(C)N(CCC(C(N)=O)(c1ccccc1)c1ccccn1)C(C)C (stereo not given) [disopyramide]
inactive: 1 nM -2.08% | 8.33 nM -2.32% | 100 nM -1.92% | 833.33 nM -0.48% | 10000 nM -5.17%

NC[C@H]1O[C@H](O[C@H]2[C@H](O)[C@@H](O[C@H]3O[C@H](CO)[C@@H](O)[C@H](N)[C@H]3O)[C@H](N)C[C@@H]2N)[C@H](N)[C@@H](O)[C@@H]1O [bekanamycin]
inactive: 1 nM -0.6% | 8.33 nM -0.02% | 100 nM -0.32% | 833.33 nM 0% | 10000 nM -1.85%

COc1cc(OC)c2c(=O)[nH]c(-c3cc(C)c(OCCO)c(C)c3)nc2c1 [apabetalone]
inactive: 1 nM -0.27% | 8.33 nM 0.93% | 100 nM 2.32% | 833.33 nM -1.57% | 10000 nM -0.84%
